# Tests used:
# Experiment in all cases: PBM binding z-score (relative to random genomic background probes); higher = stronger binding; sequences stand for … in GC…GCGATTGACAGCGTAGAATGAAGG
# [1] = tested on: PPARg:RXRa DBDmut IVT, anti-RXR (DBD mutation: RXRa K156A/R161A, NR concentration 270 nM, RXRa partner concentration 90 nM)
# Procedure, shortened: (§1)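 Scanned fluorescence from custom Agilent 4×180K protein-binding microarrays was regression-normalized. Binding z-scores use random background probes as reference. Ligand-free nuclear receptor dimers were incubated on the arrays for 1 h and detected with antibodies against each partner (one per run).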
# [2] = tested on: PPARg:RXRa IVT, anti-PPARg (NR concentration 270 nM, RXRa partner concentration 90 nM)
# Procedure, shortened: as §1
# [3] = tested on: PPARg DBDmut:RXRa IVT, anti-PPARg (DBD mutation: PPARg1 K132A/R137A, NR concentration 270 nM, RXRa partner concentration 90 nM)
# Procedure, shortened: as §1
# [4] = tested on: PPARg DBDmut IVT, anti-PPARg (DBD mutation: PPARg1 K132A/R137A, NR concentration 270 nM)
# Procedure, shortened: as §1
# [5] = tested on: PPARg homodimer (NR concentration 180 nM)
# Procedure, shortened: as §1
# [6] = tested on: PXR:RXRa (NR concentration 270 nM, RXRa partner concentration 90 nM)
# Procedure, shortened: as §1
# [7] = tested on: PXR homodimer (NR concentration 270 nM)
# Procedure, shortened: as §1
# [8] = tested on: RARa:RXR (NR concentration 270 nM, RXRa partner concentration 90 nM)
# Procedure, shortened: as §1
# [9] = tested on: RARa homodimer (NR concentration 270 nM)
# Procedure, shortened: as §1
# [10] = tested on: RARb:RXRa (NR concentration 270 nM, RXRa partner concentration 90 nM)
# Procedure, shortened: as §1
# [11] = tested on: RARb homodimer (NR concentration 270 nM)
# Procedure, shortened: as §1
# [12] = tested on: RARg:RXRa (NR concentration 270 nM, RXRa partner concentration 90 nM)
# Procedure, shortened: as §1
# [13] = tested on: RARg homodimer (NR concentration 270 nM)
# Procedure, shortened: as §1
# [14] = tested on: RXRa DBDmut IVT, anti-RXR (DBD mutation: RXRa K156A/R161A, NR concentration 90 nM)
# Procedure, shortened: as §1
# [15] = tested on: RXRa homodimer (NR concentration 180 nM)
# Procedure, shortened: as §1
# [16] = tested on: THRa:RXRa (NR concentration 90 nM, RXRa partner concentration 90 nM)
# Procedure, shortened: as §1
# [17] = tested on: THRa homodimer (NR concentration 90 nM)
# Procedure, shortened: as §1
# [18] = tested on: VDR homodimer (NR concentration 270 nM)
# Procedure, shortened: as §1
Sequence,PBM binding z-score [1],PBM binding z-score [2],PBM binding z-score [3],PBM binding z-score [4],PBM binding z-score [5],PBM binding z-score [6],PBM binding z-score [7],PBM binding z-score [8],PBM binding z-score [9],PBM binding z-score [10],PBM binding z-score [11],PBM binding z-score [12],PBM binding z-score [13],PBM binding z-score [14],PBM binding z-score [15],PBM binding z-score [16],PBM binding z-score [17],PBM binding z-score [18]
CCGACTGGGTCAGAAAGGTTACCATACCATCCGG,3.31,3.92,0.245,-0.526,2.08,2.48,0.43,3.17,0.179,3.15,3.1,3.34,3.44,-0.333,3.12,2.09,0.207,1.14
GCGACTGGGGCAAAGCAGGTTACCTTAAGGTTGG,4.98,3.47,-0.487,-1.22,-0.599,0.288,-0.563,0.523,-0.791,0.877,0.957,0.509,0.229,-0.0758,0.238,3.21,1.82,-0.116
GCTTGTGGATCAAGGTTAAGAAAGACTAAGCTAA,0.991,1.19,-0.0361,0.0112,0.339,0.429,-0.166,0.735,-0.249,0.702,0.362,0.34,0.12,0.0412,0.848,1.27,-0.23,0.00536
TATACAGGGTCAAAGGCCACAGTACGAATGTCGA,2.84,5.48,3.56,1.95,3.1,4.85,0.619,7.09,1.53,4.45,3.85,6.13,5.62,3.08,7.97,3.53,1.28,3.15
TAGCCTAGGTAATTGGGCCAGTATAGTACGCATC,1.83,2.8,0.0704,-0.276,-0.531,-0.502,-0.469,-0.743,-0.501,-0.455,-0.403,-0.17,-0.133,-1.07,-0.301,-0.106,-0.68,-0.642
GGAACGAGGGCATTAGAGTTGATAGCATGGCGAT,3.06,2.02,-0.0353,-0.143,0.508,3.02,0.854,0.328,-0.0747,1.79,0.848,1.11,1.65,2.84,0.695,2,-0.303,2.49
GCGAATGGGGCATCAGCAGGTTACCATAACTTAA,0.757,0.63,-0.741,-0.65,0.165,0.102,-0.437,0.532,-0.444,0.614,0.462,0.664,0.351,0.119,0.257,0.795,0.03,-0.224
TCTCGGCGGACACGAAGGTCAGAGCTTTCCAGAG,0.413,0.291,-0.613,-1.55,0.53,1.09,-0.42,1.09,-0.212,2.45,2.83,2.03,2.17,0.141,1.28,1.16,-0.151,0.187
CTACCAAGGTGAACAAGGACGTTGATTACTATTC,2.52,2.17,0.0703,0.657,0.761,0.356,0.295,0.5,0.187,1.55,0.951,0.848,1.13,0.601,0.715,2.43,1.36,0.537
ATCTCTAGGTAAAAGTTCAGTAAATCCCGAGGAT,1.87,3.76,1.75,1.54,1.88,1.8,1.71,1.47,1.92,2.41,2.41,1.83,1.94,0.937,1.61,1.38,0.269,2.01
CCTATTAGTTGACCATAAGGGCAACAGAAGCTCG,0.409,0.628,-0.0621,0.417,1.95,0.896,0.847,1.15,1.6,1.42,1.77,1.46,1.16,0.685,0.825,1.76,1.15,0.832
TCTGGGAGGACACGAAGGTCAGAGCTTTCCAGAG,1.04,0.947,-0.643,-0.716,1.05,1.99,0.818,2.19,0.238,3.28,3.49,3.51,4.11,0.416,2.01,2.9,1.18,1.35
CCTACTGGGCCAAGGGTCATTGATTCCAATGCTC,3.29,5.63,0.63,-0.667,1.67,3.15,-0.275,3.87,0.1,3.06,3.11,3.67,3.31,-0.197,3.75,2.11,0.000297,1.68
GCTAGCAGGCCTTTTGGGTCACTCAATGACGGGC,0.302,0.843,-1.25,-1.51,-0.592,0.137,-0.69,0.937,-0.611,1.06,1.39,0.621,0.516,-0.579,0.552,2.11,0.611,-0.536
CCTACTGGCCCAAAGGTCATTGATTCCAATGCTC,0.578,3.61,-0.204,-0.16,2.07,5,0.894,4.8,1.12,4.44,4.89,4.89,4.36,1.06,5.05,3.3,0.916,2.14
CGTCCAAGGTCAAAGGTCAGTGTAGAGATGACGG,4.11,5.93,0.888,1.64,5.56,7.16,1.91,8.91,3.88,5.94,5.37,8.64,8.04,3.99,10.1,4.77,2.77,3.86

Sequence,PBM binding z-score [1],PBM binding z-score [2],PBM binding z-score [3],PBM binding z-score [4],PBM binding z-score [5],PBM binding z-score [6],PBM binding z-score [7],PBM binding z-score [8],PBM binding z-score [9],PBM binding z-score [10],PBM binding z-score [11],PBM binding z-score [12],PBM binding z-score [13],PBM binding z-score [14],PBM binding z-score [15],PBM binding z-score [16],PBM binding z-score [17],PBM binding z-score [18]
CCTACTGTGCCATCAGGTCATTGATATCAACGTT,4.55,4.14,2.09,1.29,2.2,2.45,1.76,2.79,2.21,2.25,2.98,2.18,1.93,1.69,1.53,3.64,3.95,2.39
CCTCGGAGGACAGAAGGCCAGAGCTGTCCGCTTT,-0.668,-1.07,-2.21,-1.68,-0.167,-0.524,-1.34,-0.34,-0.862,0.374,0.275,-0.112,0.0875,-0.346,-0.765,0.0492,-0.927,-0.212
ACTAGCAGGCCAAGGTTGGGTCACTCAAACAAAG,0.282,0.868,-0.95,-1.46,0.597,0.524,-0.493,1.24,-0.93,1.69,2.3,1.64,1.36,-0.829,0.638,2.04,0.571,0.0121
ATCTCTAGGTAAAGTTCAGGGAAAGATCGATAGA,2.67,2.44,1.23,1.09,2.21,2.17,1.99,1.93,1.68,2.99,2.7,2.5,2.77,1.38,1.98,1.61,0.441,2.18
CCTACTGGGCGATCAGGTCATTGATATCAACGTT,1.18,1.66,-0.36,-0.403,0.86,1.29,0.227,1.47,0.157,1.6,2.23,1.35,1.37,0.269,1.02,2.74,2.18,1.53
AGAATGAGGTTACCAAGGATCAGGGAAACGCTTG,3.39,3.37,1.28,0.207,0.544,1.28,0.0221,2.01,-0.233,2.04,1.02,1.94,1.65,0.704,2.62,2.94,1.1,0.508
TCTAGGAGGACACGAAAGGTCAGAGCTCGACATC,2.31,2.52,0.115,-0.502,2.04,4.08,0.408,4.32,1.42,4.35,4.84,4.88,5.11,1.35,4.21,3.98,1.4,0.994
TTACCAAGGTGAAGGTCGCTGATCCCTCTGTAGA,1.76,3.41,-0.525,-0.735,0.05,0.966,-0.523,1.56,-0.643,2.5,2.03,1.72,1.7,-0.269,1.85,2.41,0.612,-0.248
ATACCAAGGTGATCGTTAGGTCGTTGATACTAAC,0.451,1.04,0.332,1.27,0.52,0.494,0.467,1.25,0.0968,0.816,1.02,0.983,0.72,0.203,0.459,2.26,1.49,0.472
GTACGAAGGTGAATAGGTCGTTGATGAGTAGGCG,1.5,2.19,-0.159,-0.129,0.859,0.754,-0.215,1.75,0.356,2.01,1.82,2.78,1.4,-0.12,1.81,0.742,-0.401,0.0149
CCTGCTACGTCATGGTCAGCTAATCTACAGTATG,0.0597,-0.592,0.222,-0.835,-0.235,-0.16,-0.428,-0.116,-0.328,0.259,-0.0724,0.00255,-0.0549,0.43,-0.184,-0.381,-0.695,-0.512
TCTACAGGGTCAAAGGCCAGAGTACGAATGTCGA,2.69,4.11,0.545,0.757,1.6,4.1,0.202,5.76,0.385,4.29,3.2,5.47,5,3.16,6.72,3.48,0.454,2.55
TCTTGTAGATCCAGCAGGTTAAGAAAGCCTGAGT,1.04,-0.258,-0.0441,-0.28,-0.955,0.35,0.226,0.259,-0.051,0.133,-0.0215,-0.196,-0.399,0.513,0.171,0.192,-0.236,-0.224
TCTTGTAGATCAAGAAGGTTAAGAAAGCCTGAGT,1.65,0.53,-0.357,0.523,0.323,0.858,0.332,0.941,0.353,0.732,0.784,0.407,0.315,0.387,0.863,0.451,-0.553,0.21
CATCCAAGGTCAATGCTAGGTCAGTGAAAGCATT,3.38,4.16,0.505,0.239,5.51,4.73,1.76,5.95,2.23,5.04,4.85,7.59,6.9,3.53,5.4,4.39,2.95,3.16

# Reference: the supplement of paper PMC6555819
